Cruzain noTriton = blocks cruzain activity in detergent-free assay; P25779; purified cruzain, Z-FR-AMC fluorescence, no detergent; Potency, µM, actives largely listed as inhibitors; 200,000 tested, 2.3% active; note: nearly all actives have a fitted effect of over 40% in size
Target sequence (P25779 123-467 limits assumed): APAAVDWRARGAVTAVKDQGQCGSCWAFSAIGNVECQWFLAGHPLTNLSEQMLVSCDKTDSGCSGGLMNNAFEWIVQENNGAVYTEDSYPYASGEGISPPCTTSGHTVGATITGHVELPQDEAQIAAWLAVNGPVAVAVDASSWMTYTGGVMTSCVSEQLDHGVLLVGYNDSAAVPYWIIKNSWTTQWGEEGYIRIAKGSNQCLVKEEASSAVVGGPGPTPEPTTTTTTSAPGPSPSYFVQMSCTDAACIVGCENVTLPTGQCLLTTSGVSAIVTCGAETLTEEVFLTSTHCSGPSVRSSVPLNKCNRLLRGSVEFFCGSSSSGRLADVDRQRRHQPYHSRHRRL
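Detergent-free condition (0.00005% Triton X-100) in acetate buffer pH 5.5 with DTT. 1.5 nM enzyme and compound were pre-mixed 15 min, then 2 uM Z-FR-AMC substrate added; reaction progress from fluorescence change between first and third reads (60 s).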
Cruzain Triton = cruzain (T. cruzi) inhibition with detergent | P25779 | purified cruzain, Z-FR-AMC fluorescence, 0.01% Triton | Potency, µM, actives largely listed as inhibitors | 200,000 tested, 0.43% active; note: nearly all actives have a fitted effect of over 40% in size
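Detergent-containing run (0.01% Triton X-100) in acetate buffer pH 5.5 with 5 mM DTT: enzyme at 1.5 nM final, 15 min compound preincubation at room temperature, then 2 uM Z-FR-AMC substrate. Activity taken as 60 s fluorescence increase at 360/450 nm.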
Each line names hits and unclear results; the compound was inactive in the other large screens; ! = a repeat was not active. This is a sample that favours compounds with a hit; in the whole collection about 2.5% have one here. Calls come from the whole dose curve; as a rule, active = well fitted curve in the direction sought with a large enough effect; inconclusive = small, poorly fitted or top-dose-only effect, or another doubt; inactive = no such curve, though single readings can be large; an effect the other way counts as inactive or inconclusive.

CCOc1ccc(C2=CC(c3cc(Br)ccc3F)n3ncnc3N2)cc1Cl (stereo unspecified)	none
CCC(C)S(=O)(=O)c1oc(-c2cccs2)nc1S(=O)(=O)c1ccccc1 (stereo unspecified)	none
COc1ccc(OC)c(CNC(=O)CCCn2nc(C)c3c(C)n(-c4ccc(C)cc4)nc3c2=O)c1	none
O=C(CCCc1ccccc1)NC1CC(=O)N(c2ccc(Cl)cc2)C1 (stereo unspecified)	none
CN(C)c1cc2c(cc1NC(=O)c1ccc(F)cc1)n(C)c(=O)n2C	none
COc1ccccc1/C=C/c1nc(C#N)c(N(C)C)o1	Cruzain noTriton inconclusive, Cruzain Triton 14.1µM
Cc1ccc(CN(C(=O)COc2ccc(C(C)(C)C)cc2)C2CCS(=O)(=O)C2)o1 (stereo unspecified)	Cruzain noTriton inconclusive
Cc1csc(NC(=O)c2cc3c(s2)CCC3)n1	none
CCOc1ccccc1C(=O)N1CC(=O)Nc2ccc(C)cc2C1c1ccccc1 (stereo unspecified)	none
CC1=NN(c2ccccc2)C(=O)/C1=C\c1c(C)[nH]n(-c2ccccc2)c1=O	none
Cc1ccc(-c2nnc(SCC(=O)N3CCN(c4ccccc4)CC3)o2)cc1	Cruzain noTriton 10µM
COC(=O)c1ccc(CSc2nnc(C)s2)cc1	none
CN1CCN(C2=C(Cl)C(=O)N(c3cccc(Cl)c3)C2=O)CC1	Cruzain noTriton inconclusive
CN1CCc2nc3sc(C(=O)c4ccc(F)cc4)c(N)c3cc2C1	none
Cc1ccc(Cl)cc1N1CCN(S(=O)(=O)c2ccc3[nH]c4c(c3c2)CCCCC4)CC1	Cruzain noTriton 5.01µM
COc1ccc(/C=C/c2ccncc2)c2ccccc12	none
CC1CCC/C(=N\NC(=S)NCc2ccccc2)C1 (stereo unspecified)	none
COc1cc(NS(=O)(=O)c2ccc(NC(=S)NC(=O)c3sc4ccccc4c3Cl)cc2)nc(OC)n1	none
Cc1ccsc1CN(C(=O)c1ccc(OCC(C)C)cc1)C1CCS(=O)(=O)C1 (stereo unspecified)	none
CCc1ccccc1NC(=O)CSc1nnc([C@@H](N)Cc2ccccc2)o1	Cruzain noTriton 10µM, Cruzain Triton 10µM
O=C(Nc1ccccc1)c1ccc(Nc2c([N+](=O)[O-])cc([N+](=O)[O-])c3ccccc23)cc1	Cruzain noTriton 10µM
CCOC(=O)Cn1c(=O)n(C2CCCCC2)c2nc(-c3ccc(CC)cc3)nc(C(N)=O)c21	none
C[C@@H](SCc1ccccc1)C(=O)O	none
CC1=C(C(=O)Nc2ccccc2)C(c2cccn2C)n2ncnc2N1 (stereo unspecified)	none
CN(C)c1ncc2nc(-c3cc(F)cc(F)c3)c(=O)n(C3CC3)c2n1	none
COc1ccc(C(=O)Nc2cc(Cl)cc(Cl)c2)c(OC)n1	Cruzain noTriton 13µM
COc1ccc(-c2c(C)cc3oc(=O)cc(-c4ccccc4)c3c2C)cc1	Cruzain noTriton 32µM
COc1ccccc1Cc1nc2ccccc2nc1SCC(=O)N1CCC(C)CC1	none
Cc1cc(-c2nc3ncccc3o2)ccc1N	Cruzain noTriton inconclusive, Cruzain Triton 28µM
CCOC(=O)c1ccccc1NC(=O)c1cc2c(s1)-c1ccccc1SC2	Cruzain noTriton 7.9µM
Cc1cc(NC(=O)COC(=O)c2oc3c(ccc4ccccc43)c2C)no1	Cruzain noTriton 20µM
COc1cccc(CNC(=O)CSc2c3c(nc4ccc(Cl)cc24)CCCC3)c1OC	none
COc1cc(N=c2ssnc2Cl)c(OC)cc1Cl	Cruzain noTriton 25.1µM
Cc1cc(C)c2c(n1)nn1c(C)c(CCC(=O)NCc3ccc(Cl)cc3)c(C)nc21	none
CCC(CC)C(=O)Nc1cccc(-c2nc3cccnc3s2)c1	none
CC(C)c1ccc2[nH]c(O)c(N=NC(=O)c3cccc(S(=O)(=O)N4CCCCC4)c3)c2c1	Cruzain noTriton 25µM
O=C(NN1C(=O)c2cc(Br)ccc2NC1c1ccccc1Cl)c1ccncc1 (stereo unspecified)	none
CC(C)(O)[C@H](O)COc1c2occc2cc2ccc(=O)oc12	none
O=C(/C=C/c1ccccc1)Nc1ncn[nH]1	none
Cc1ccccc1-c1nc(CN2CCC(C(=O)NC(C)C)CC2)c(C)o1	none
CC(/C=N/NC(=O)c1ccc(CN2c3cccc4cccc(c34)S2(=O)=O)cc1)c1ccccc1 (stereo unspecified)	Cruzain noTriton 10µM
Cc1ccccc1Oc1ncnc2oc(-c3ccccc3)cc12	none
C=C(C)CSc1nnc([C@@H](N)Cc2c[nH]c3ccccc23)o1	none
Cn1cnc([N+](=O)[O-])c1SCC(=O)O	none
Cn1cccc1/C=N/NC(=O)c1cc(-c2cccs2)nc2ccccc12	none
Cc1nc(C(=O)Nc2cccc(Cl)c2)nn1-c1cc(OC(C)C)c(Cl)cc1Cl	Cruzain noTriton inconclusive
COc1cccc(Nc2nc(-c3ccc(O)cc3)cs2)c1	none
Cc1ccc(NC(=O)c2cc3c(s2)CCC3)cc1S(=O)(=O)N1CCOCC1	none
O=C(/C=C/c1ccco1)NC(=S)Nc1ccc(O)c(-c2nc3ccccc3s2)c1	Cruzain noTriton 7.94µM
Cc1ccc(NC(=O)C2CCN(C(=O)c3cnn(-c4ccccc4)c3-n3cccc3)CC2)cc1C	Cruzain noTriton inconclusive
CCOc1cc(/C=C2\C(=O)N(c3nc(-c4ccc(Br)cc4)cs3)N=C2c2ccccc2)ccc1O	Cruzain noTriton 3.2µM, Cruzain Triton inconclusive
Cc1ccc(OCc2nc(-c3ccc(-n4cccc4)cc3)no2)cc1C	Cruzain noTriton 25µM
CCOc1ccc(C2c3[nH]c4ccccc4c3CCN2C(=O)CCc2ccccc2)cc1 (stereo unspecified)	none
N=C(N)S/C=C\C(=O)O	none
COc1ccc(-c2nc3scc(CCNS(=O)(=O)c4ccc(Oc5ccccc5)cc4)n3n2)cc1OC	none
Cc1ccc(/C=C/C(=O)N2CCC(c3nc4ccccc4o3)CC2)cc1	none
CCOC(=O)c1sc(NC(=O)/C=C/c2ccccc2)nc1C	Cruzain noTriton 25.1µM
COc1cc(/C=C(\C#N)c2nc3ccccc3[nH]2)cc(Br)c1OCc1ccc(F)cc1	Cruzain noTriton 25µM
Cc1cc(OC(C)C(=O)N(Cc2ccc(N(C)C)cc2)Cc2ccco2)ccc1Cl (stereo unspecified)	none
CCC(C)(C)NC(=O)C1CCN(S(=O)(=O)c2c(C)noc2/C=C/c2ccc(C)cc2)CC1	none
CCOC(=O)CNCCC(=O)c1ccc(Br)cc1	Cruzain noTriton 10µM, Cruzain Triton 25µM
CC1CCCN(CCCNC(=O)c2ccc3c(c2)N(Cc2cccc(Cl)c2)C(=O)c2ccccc2S3(=O)=O)C1 (stereo unspecified)	none
CN(C)c1ccc(CNC(=O)CN2C(=O)CCn3nc(-c4cn(C)c5ccccc45)cc32)cc1	Cruzain noTriton inconclusive
O=C1c2ccccc2-c2onc3c(Oc4ccccc4)cc(O)c1c23	Cruzain noTriton 20µM
CC(C)c1ccc(NC(=O)c2cc3c(s2)-c2ccccc2SC3)cc1	Cruzain noTriton 10µM
O=[N+]([O-])c1cc2c(c(CSc3nnc(Nc4ccccc4)s3)c1)OCOC2	Cruzain noTriton inconclusive
Cc1ccc(NC(=S)N(Cc2cccs2)Cc2cc3cc(C)ccc3[nH]c2=O)cc1	Cruzain noTriton 16µM
Cn1ncc(Br)c1C(=O)N/N=C/c1cccc(OC2CSC2)c1	none
CCc1ccc(S(=O)(=O)NCCc2cn3ccccc3n2)s1	none

Screening results as filed in PubChem BioAssay.
